# Measured values published in publication PMC4336329 (PLoS ONE, 2015).
# Out of some 310,000 compounds screened, about 14,000 (4.5%) showed an effect of 50% or more. The effect is printed as a negative number. The sample holds strong results, similar compounds and a random draw of the others, so the mix is not that of the screen.
# Biological target: human ether-à-go-go-related gene (hERG) potassium channel (human, UniProt Q12809)
# Assay: primary screen, population patch clamp on CHO cells stably expressing hERG; higher = less effect of the substance
# 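Also: peak tail current of the secondary pulse compared with the same well before compound.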
# Sequence of human ether-à-go-go-related gene (hERG) potassium channel (Q12809 whole entry, looked up): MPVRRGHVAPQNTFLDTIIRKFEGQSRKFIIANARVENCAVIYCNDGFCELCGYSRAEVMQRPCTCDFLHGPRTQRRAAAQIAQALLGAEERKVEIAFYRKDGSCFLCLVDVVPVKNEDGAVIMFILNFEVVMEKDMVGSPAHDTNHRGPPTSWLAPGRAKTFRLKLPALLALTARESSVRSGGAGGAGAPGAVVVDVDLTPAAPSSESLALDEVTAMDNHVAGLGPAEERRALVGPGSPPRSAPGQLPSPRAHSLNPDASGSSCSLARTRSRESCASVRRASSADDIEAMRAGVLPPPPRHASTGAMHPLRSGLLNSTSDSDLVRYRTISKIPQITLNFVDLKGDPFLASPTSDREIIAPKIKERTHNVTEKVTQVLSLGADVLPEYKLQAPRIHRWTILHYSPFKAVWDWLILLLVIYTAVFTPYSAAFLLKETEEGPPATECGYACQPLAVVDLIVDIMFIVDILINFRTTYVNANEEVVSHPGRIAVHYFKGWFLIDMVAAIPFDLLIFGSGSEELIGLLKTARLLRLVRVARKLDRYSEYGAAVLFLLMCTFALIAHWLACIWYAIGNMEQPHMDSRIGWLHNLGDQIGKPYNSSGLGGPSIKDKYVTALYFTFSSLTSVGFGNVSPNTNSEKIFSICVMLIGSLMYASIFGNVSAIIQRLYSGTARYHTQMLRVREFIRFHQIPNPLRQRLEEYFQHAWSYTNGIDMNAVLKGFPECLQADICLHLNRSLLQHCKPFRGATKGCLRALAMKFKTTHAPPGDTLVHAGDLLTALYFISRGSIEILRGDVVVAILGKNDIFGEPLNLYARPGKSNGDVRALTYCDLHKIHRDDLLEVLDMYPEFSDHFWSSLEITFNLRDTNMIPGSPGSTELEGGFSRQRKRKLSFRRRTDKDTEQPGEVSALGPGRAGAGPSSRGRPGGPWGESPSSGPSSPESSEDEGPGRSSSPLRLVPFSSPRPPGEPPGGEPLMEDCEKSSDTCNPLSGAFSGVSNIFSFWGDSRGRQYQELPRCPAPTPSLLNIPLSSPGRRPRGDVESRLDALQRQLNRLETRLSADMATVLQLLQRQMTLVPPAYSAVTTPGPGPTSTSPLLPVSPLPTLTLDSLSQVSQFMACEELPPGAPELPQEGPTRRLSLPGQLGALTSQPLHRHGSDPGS
row,SMILES,"hERG current change (%, negative = inhibition) at 10uM [%]"
1,COc1ccc(/C(C)=N\n2cnnc2)cc1,6.86
2,Fc1ccc(NCc2nnc(SCc3nnc(-c4ccccc4)o3)n2CC2CCCO2)cc1 (stereo not drawn),-53.1
3,O=C(Nc1ccnn1C1CCN(C2CCC2)CC1)c1ccccc1,-0.539
4,COc1ccc(N2CCN(C(=S)NCCc3ccccc3)CC2)cc1,-5.71
5,CN(C(=O)c1ccc(NC(=O)Cc2ccc(NC(=O)C3CCCN(C(=O)C4CC4)C3)cc2)cc1)C1CC1 (stereo not drawn),-4.41
6,O=C(NN1C(=O)C2C3C=CC([C@H]4CC34)[C@@H]2C1=O)c1ccc(Br)cc1 (stereo partly drawn),8.18
7,O=C(c1ccco1)N1CCN(C(=O)c2cnn(-c3ccc(Cl)cc3)c2C2CCNCC2)CC1,15
8,CCCOc1ccc(N2C(=O)C3C(C(C)C)NC4(C(=O)c5ccccc5C4=O)C3C2=O)cc1 (stereo not drawn),-0.496
9,CCCCC1(C)NC(=S)N2N1C(=S)NC2(C)CCCC (stereo not drawn),15.1
10,Fc1ccccc1CNc1ccc(Cl)cc1,-8.14
11,c1ccc(-n2ncc3c2ncn2nc(-c4ccco4)nc32)cc1,13.3
12,CC(C)C1N=C(c2ccc3c(c2)OCO3)CC(c2ccccc2O)N1 (stereo not drawn),-20.5
13,Cc1cc(Br)cc(C)c1NC(=O)c1ccc(C#N)cc1F,-21.2
14,CC(=O)c1ccc2c(c1)OCCOCCOCCO2,8.76
15,CC1(OC(=O)CCc2ccccc2)C(=O)C=C2C=C(c3ccc(C#N)cc3)N(Cc3ccco3)C=C2C1=O (stereo not drawn),-38.9
16,Cc1cn2c(N)c(/C=C3\C=Nc4ccccc43)c(=O)nc2s1,2.43
17,Cc1sc2ncnc(N[C@@H](CCC(=O)O)C(=O)O)c2c1C,10.1
18,CCn1cc(C(=O)NC(C)C)c(=O)c2cc(F)c(N3CCN(C(=O)c4ccco4)CC3)cc21,-34.6
19,Cc1ccc(C(=O)N2CCC(Cc3ccccc3)CC2)cc1[N+](=O)[O-],-63.8
20,COc1ccc(C(C(=O)NCCC(C)C)N(CCO)C(=O)c2snc(C(N)=O)c2N)cc1 (stereo not drawn),-1.26
21,Cn1c(SCC(=O)N2CCOCC2)nnc1-c1ccncc1,16.3
22,CC(C)(C)c1ccc(C(=O)N2CCN(CCNC(=O)C(=O)NCc3ccc(Cl)cc3)CC2)cc1,-41.1
23,O=C(COC(=O)CCCN1C(=O)c2ccccc2C1=O)Nc1ncc(Cl)cc1Cl,-9.74

row,SMILES,"hERG current change (%, negative = inhibition) at 10uM [%]"
1,O=C(NC1CC1)c1cc(-c2ccccn2)nc2ccccc12,-29.5
2,COCCCN(C)C1CCN(C(=O)Nc2ccc(F)cc2)CC1,-28.8
3,O=C(c1ccco1)N1CCN(Cc2cn[nH]c2-c2cccc3ccccc23)CC1,-29.1
4,O=C(c1ccco1)N1N=C(c2ccco2)CC1c1ccc(Cl)cc1Cl (stereo not drawn),11.9
5,CN1CCN(C(=O)/C(=C/c2ccccc2)c2ccccc2)CC1,-54.8
6,CCCSc1nsc(NC(=O)CC)n1,-30.5
7,COc1ccc(N2CCN(C(=O)COC(=O)Cc3c(F)cccc3Cl)CC2)cc1,-79
8,COc1ccc(CN(C2CCCC2)S(=O)(=O)c2ccc(-n3cnnn3)cc2)cc1,-43.8
9,COc1ccccc1C(=O)NCCC(=O)NCc1ccccn1,-2.66
10,CCc1cc(CNC(=O)CC2C(=O)NCCN2Cc2ccccc2C(F)(F)F)on1 (stereo not drawn),10
11,CCn1c(C(C)NC(=O)Cc2ccccc2)nc2ccccc21 (stereo not drawn),-2.26
12,N#Cc1nc(-c2cccs2)oc1NCc1ccco1,-5.22
13,O=C(CCNC(=O)c1ccc([N+](=O)[O-])cc1)Nc1nccs1,1.93
14,O=C1CC(=O)N(c2ccccc2)C(=O)N1c1ccccc1,2.76
15,O=C(NC1CC1)c1ccc2c(Cl)c3c(nc2c1)CCCC3,-63.7
16,Cc1cc(OCC(=O)Nc2ccc(CN3CCOCC3)cc2)ccc1Cl,-51.8
17,CCn1c(SCC(=O)Nc2ccc(OCc3ccccc3)cc2)nnc1-c1ccco1,-0.171
18,C[C@@H]1O[C@@H](Oc2c(-c3cc(O)c(O)c(O)c3)oc3cc(O)cc(O)c3c2=O)[C@H](O)[C@H](O)[C@H]1O,4
19,O=C(CN1CCN(S(=O)(=O)c2ccc(Br)cc2)CC1)Nc1ccccc1C(=O)c1ccccc1,1.26
20,CCOC(=O)C1(Cc2cccc(F)c2)CCN(Cc2ccc(COC)o2)CC1,-23.5
21,CCOc1ccc(/C=C2/Sc3ccc(C(=O)N4CCOCC4)cc3N(C)C2=O)cc1OC,-18.5
22,CCN1CCN(C(CNS(=O)(=O)c2cccs2)c2cccnc2)CC1 (stereo not drawn),-61.4
23,Cn1cc(S(=O)(=O)N2CCCC2)cc1C(=O)NCc1ccc(Cl)cc1,2.02

row,SMILES,"hERG current change (%, negative = inhibition) at 10uM [%]"
1,COc1ccc(-n2cccc2C=O)cc1,16.7
2,Cc1cc(C)n2cc(CSc3nnnn3C)nc2n1,2.06
3,COc1cccc(CN2CCN(Cc3nc4c(s3)CCCC4)CC2CCO)c1 (stereo not drawn),-48.5
4,COCCOC(=O)c1c(C)oc2ccc(NS(=O)(=O)c3cccs3)cc12,-51.4
5,O=C(Nc1ccccc1)C12CC3CC(C1)CC(n1cnc([N+](=O)[O-])n1)(C3)C2,-59.6
6,Cc1cc(C)n2cc(CSCc3ccccc3)nc2n1,-36.9
7,CCOc1cc(CNCCc2ccc(S(N)(=O)=O)cc2)ccc1OCC(=O)NC1CCCCC1.Cl,-36.3
8,CC(=O)C1=C(O)C(=O)N(c2ccc(O)cc2)C1c1ccc(Cl)cc1 (stereo not drawn),17.4
9,O=C(NCc1ccc2c(c1)OCO2)c1ccc(CS(=O)Cc2cccc(Cl)c2)o1 (stereo not drawn),-23.6
10,CN(C)CCCN(C(=O)c1ccc(C(=O)c2ccccc2)cc1)c1nc2cc3c(cc2s1)OCCO3.Cl,-50
11,Cc1ccccc1-c1cc(C(=O)N2CCCC2)c2ccccc2n1,-47.9
12,CS(=O)(=O)N1Cc2ccccc2CC1C(=O)OCC(=O)Nc1ccc2ccccc2c1 (stereo not drawn),7.36
13,CCOC(=O)C1C(=O)C=C(/C=C/c2ccccc2)CC1c1ccc(Cl)cc1 (stereo not drawn),-0.716
14,O=C(CSc1cn[nH]n1)Nc1ccccc1C(F)(F)F,8.13
15,COc1cc(O)sc1C=Nc1ccc(Cl)cc1,4.72
16,NC(CSCc1ccccc1Cl)C(=O)O (stereo not drawn),0.173
17,O=C(/C=C/c1ccccc1[N+](=O)[O-])N1CCN(c2ccc(F)cc2)CC1,-56.5
18,CC1(C)C[C@@H]2C[C@@](C)(CN2C(=O)c2ccccc2)C1,11.3
19,CCOC(=O)c1ccc(NC(=S)N(CCCN2CCN(C)CC2)Cc2cccs2)cc1,-65.4
20,CN(C)CCCNC(=O)c1cc2c3ccccc3n(C)c2s1,-40.1
21,O=C(c1ccc(F)cc1)N1CCC(N2CCCCCC2)CC1,-26
22,CSc1nc(N(C)NC(=O)c2ccc(Cl)cc2)c2ccccc2n1,2.16
23,O=C(COc1ccccc1)Nc1nnc(COc2ccccc2)s1,4.24

row,SMILES,"hERG current change (%, negative = inhibition) at 10uM [%]"
1,CCc1ccccc1NC(=O)N1CCCC(CCC(=O)N(C)CCc2ccccn2)C1 (stereo not drawn),13.1
2,COc1ccc(-c2cc(=Nc3c(C)n(C)n(-c4ccccc4)c3=O)c3ccccc3o2)cc1,-68.1
3,Cc1[nH]c2ccccc2c1CCCO,10.7
4,CCN1CCN(c2nc(-c3ccccn3)nc3ccccc23)CC1,-56.3
5,Fc1ccccc1CN(CCN1CCOCC1)C(=S)Nc1ccccc1Cl,-6.77
6,O=C(Cn1c(C(=O)N2CCN(C3CCCCC3)CC2)cc2sccc21)c1ccccc1,-70.7
7,CN(C)CCCN=Cc1c(O)n(Cc2ccccc2)c(=O)c2ccccc12,-64.5
8,CCCN1CCN(C(=S)Nc2ccc3nc(N4CCN(CC)CC4)cc(C)c3c2)CC1,2.61
9,COc1cccc(-c2nc(C#N)c(N3CCN(C(=O)c4ccco4)CC3)o2)c1,-35.1
10,Cc1cnc(C(=O)OCC(=O)N2CCN(S(=O)(=O)c3ccc(Cl)cc3)CC2)cn1,4.81
11,CCn1c(=O)c(CCC(=O)N2CCN(c3ccccn3)CC2)c(C)c2c(C)nn(-c3ccccc3)c21,-17.8
12,Brc1cccc(-c2nnc(SCc3ccon3)n2-c2ccccc2)c1,-48.9
13,O=C(c1cccc(OC2CCN(C3CCCC3)CC2)c1)N1CCCCCCC1,-36
14,CCCc1ccc(-c2cc(C(=O)NN3CCOCC3)c3ccccc3n2)cc1,-3.8
15,Cn1c(N2CCN(C(=O)NCc3ccccc3)CC2)nc2ccccc21,-60
16,C=C(Cl)CSC(=S)N(CC)CC,12.1
17,O=[N+]([O-])c1ccc(N2CCN(CCO)CC2)cc1NCc1ccco1,-32.2
18,O=C(NCC1(c2ccccc2)CCOCC1)c1cccs1,13.9
19,CC(C)(C)CN1CCNC(=O)C1CC(=O)NCCc1ccccc1F (stereo not drawn),4.25
20,CCCCOC(=O)Cn1c2ccc(OC)cc2c2nc3ccccc3nc21,-6.29
21,CSCCC(NC(=O)c1ccc(Cl)cc1)C(=O)OCC(=O)N1CCCC1=O (stereo not drawn),-2.69
